The record followed here is PubChem BioAssay (NCATS).

Assay [1] concerns the target Aldehyde dehydrogenase, mitochondrial (Homo sapiens) (UniProt P05091). The assay is described as follows: qHTS for Inhibitors of the Aldehyde Dehydrogenase Family (ALDH2) Primary screen (AID 2061308).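 Further: plate controls were vehicle for no effect and reference inhibitor for full effect; nearly all actives have a fitted effect of over 55% in size.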 The note with it: ALDH2 enzyme inhibition qHTS, 1536-well; series mostly up to 56 µM.
Assay [2] concerns the target Retinaldehyde dehydrogenase 3 (Homo sapiens) (UniProt P47895). The assay is described as follows: qHTS for Inhibitors of the Aldehyde Dehydrogenase Family (ALDH1A3) Primary screen (AID 2061315).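 Further: plate controls were DMSO vehicle for no effect and reference inhibitor for full effect.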 The following applies: ALDH inhibition qHTS; series mostly up to 56 µM.

Structures are written as SMILES. Records with an inconclusive call do not appear. Values without a mark were called inactive. The source made the active and inactive calls. The call rests on the fitted dose curve; in most records, active means well fitted curve in the direction sought with a large enough effect; inconclusive means small, poorly fitted or top-dose-only effect, or another doubt; inactive means no such curve, though single readings can be large; an effect the other way counts as inactive or inconclusive.

For the compound `COCCNC(=O)Nc1ccc2nc(-c3cccs3)c(-c3cccs3)nc2c1`, the Potency result in assay [1] and in assay [2] was “inactive” in each case.

As for `CC(=O)O[C@H]1CC(C)(C)CC2[C@]13CO[C@@]21CCC2[C@@]4(C)CC[C@H](O[C@@H]5OC[C@H](O[C@@H]6O[C@H](CO)[C@@H](O)[C@H](O)[C@H]6O[C@@H]6OC[C@@H](O[C@@H]7O[C@H](CO)[C@@H](O)[C@H](O)[C@H]7O)[C@H](O)[C@H]6O)[C@H](O)[C@H]5O[C@@H]5O[C@H](CO)[C@@H](O)[C@H](O)[C@H]5O)[C@@](C)(CO)C4CC[C@@]2(C)[C@]1(C)C[C@H]3O` (stereo not given in full), the activity change, negative = inhibition was 0.34% [at 11.2 µM] in assay [1] and 11.1% [at 11.2 µM] in assay [2].

Consider `O=C([C@@H](Cc1ccc(O[S+](=O)([O-])c2ccccn2)cc1)N[S+](=O)([O-])c1cccc2cccnc12)N1CCN(c2ccccc2)CC1`, for which the Potency result in assay [1] and in assay [2] was “inactive” throughout.

In the case of `CC(=O)c1ccc(C(=O)Nc2nnc(-c3ccco3)o2)cc1`, the Potency entry in assay [1] and in assay [2] was “inactive” throughout.

Regarding `Cc1cc(C)nc(NC(=S)N2CCN(c3cccc(Cl)c3Cl)CC2)c1`, the Potency result in assay [1] and in assay [2] was “inactive” each time.

For the compound `Cc1cc(NS(=O)(=O)Cc2ccc(NC(=O)Cc3ccc(Cl)c(Cl)c3)cc2)no1`, the Potency entry in assay [1] and in assay [2] was “inactive” each time.

On to `FC(F)(F)c1cc(-c2ccc(CNc3nc(-c4ccccc4C(F)(F)F)nc4ccccc34)cc2)cc(C(F)(F)F)c1`, for which the Potency entry in assay [1] and in assay [2] was “inactive” in each case.

`Cc1ccsc1C1N=C(Nc2nc3ccccc3o2)NC2=C1C(=O)CCC2` (stereo not given): the Potency entry in assay [1] and in assay [2] was “inactive” throughout.

For `O=S(=O)(Nc1cccc2cccnc12)c1ccccc1`, the Potency entry in assay [1] and in assay [2] was “inactive” in each case.

Take `O=C(Nc1ccc2ccccc2c1)Nc1nnc(-c2ccccc2)s1`: the Potency entry in assay [1] and in assay [2] was “inactive” each time.

Turning to `CC(=O)Nc1sc2c(c1-c1nc3ccccc3s1)CCNC2`, the Potency entry in assay [1] and in assay [2] was “inactive” in each case.

For the compound `Cc1ccc(Cn2ncc3c4sc(C)cc4n(C)c3c2=O)cc1`, the Potency result in assay [1] and in assay [2] was “inactive” throughout.

Take `Cc1cccc(-n2cnc3cc(C(=O)N4CCC(c5ccccc5)CC4)ccc32)c1`: the Potency result in assay [1] and in assay [2] was “inactive” each time.

Turning to `O=C1c2ccc(Nc3ccc(F)cc3F)cc2CCc2ccc(OCC(O)CO)cc21` (stereo not given), the Potency entry in assay [1] and in assay [2] was “inactive” throughout.

For `COc1ccnc(NC(=S)N2CCN(c3ncc(C(F)(F)F)cc3Cl)CC2)c1`, the Potency result in assay [1] and in assay [2] was “inactive” each time.

As to `COC(=O)[C@H](O)[C@H]1C(C)(C)[C@H](OC(C)=O)[C@@]2(O)C(=O)[C@]1(C)C1CC[C@]3(C)C(CC(=O)O[C@H]3c3ccoc3)[C@]13O[C@@H]32` (stereo not given in full), the Potency entry in assay [1] and in assay [2] was “inactive” throughout.

Regarding `N#Cc1nonc1-c1ccccc1`, the Potency result in assay [1] and in assay [2] was “inactive” in each case.

With `Cc1ccc(S(=O)(=O)Nc2ccccc2C(=O)Nc2ccc(-c3ccccc3)nn2)cc1`, the Potency result in assay [1] and in assay [2] was “inactive” each time.

`S=C(Nc1ccc(Cl)c(Cl)c1)Nc1nnc(-c2ccncc2)o1`: the Potency entry in assay [1] and in assay [2] was “inactive” each time.

Consider `CNc1oc(-c2cccc(Cl)c2Cl)nc1C#N`, for which the Potency entry in assay [1] and in assay [2] was “inactive” each time.

As to `COCCN(CCOC)c1nc(C)nc2c1nc(-c1ccccc1)n2CCN1CCCC1`, the Potency entry in assay [1] and in assay [2] was “inactive” in each case.

Consider `O=C(Nc1nnc(-c2ccncc2)s1)NC12CC3CC(CC(C3)C1)C2`, for which the Potency entry in assay [1] and in assay [2] was “inactive” in each case.

As for `COc1ccc(C2Nc3ccccc3C(=O)N2Cc2ccncc2)cc1COc1c(C)cc(NC(C)=O)cc1C` (stereo not given), the Potency result in assay [1] and in assay [2] was “inactive” each time.

As for `Cc1ccc(S(=O)(=O)Nc2cnccc2C(=O)Nc2ccc3ccccc3c2)cc1`, the Potency entry in assay [1] and in assay [2] was “inactive” each time.

For the compound `CC(C)c1ccccc1-c1ncc(F)c(NC2(c3ccc(-c4cccnc4)cc3)CC2)n1`, the Potency entry in assay [1] and in assay [2] was “inactive” each time.

Regarding `CC(=O)Nc1ccc(S(=O)(=O)Nc2cccc3cccnc23)cc1`, the Potency result in assay [1] and in assay [2] was “inactive” in each case.

Turning to `O=C1CCCC2=C1C1(CCCC1)N=C(Nc1nc3ccccc3n1Cc1ccccc1)N2`, the Potency entry in assay [1] and in assay [2] was “inactive” throughout.

As to `Cc1ccc(NS(=O)(=O)c2ccccc2C(=O)Nc2nc(-c3ccccc3)cs2)cc1`, the Potency entry in assay [1] and in assay [2] was “inactive” each time.

In the case of `Cc1ccc(-c2cc(C(=O)NCc3ccc(S(C)(=O)=O)cc3)c3ccccc3n2)cc1C`, the Potency result in assay [1] and in assay [2] was “inactive” each time.

`CC(C)c1ccccc1-c1ncc(F)c(NCC2CCN(c3cccnc3)CC2)n1`: the Potency result in assay [1] and in assay [2] was “inactive” each time.

For `CCOc1ccc(CNc2ccc(-c3nc4ccccc4[nH]3)cc2)cc1`, the Potency entry in assay [1] and in assay [2] was “inactive” in each case.

Consider `O=C(OCc1ccccc1)N1CCN(C(=O)[C@H](Cc2ccc(O[S+](=O)([O-])c3cccc4cnccc34)cc2)N[S+](=O)([O-])c2cccc3cnccc23)CC1`, for which the Potency result in assay [1] and in assay [2] was “inactive” in each case.

With `Cn1nnnc1Sc1ncnc2scc(-c3ccc(N)cc3)c12`, the Potency result in assay [1] and in assay [2] was “inactive” throughout.

For the compound `Cc1ccc(NS(=O)(=O)c2cc3c(cc2Cl)NC(=O)CO3)cc1C`, the Potency result in assay [1] and in assay [2] was “inactive” throughout.

In the case of `CN(C)c1cccc(-c2nccc(N3CCC(C(N)=O)CC3)n2)c1`, the Potency result in assay [1] and in assay [2] was “inactive” throughout.

`O=C1CCc2cc(Cl)c(S(=O)(=O)Nc3ccc(Cl)c(Cl)c3)cc2N1`: the Potency result in assay [1] and in assay [2] was “inactive” in each case.

For the compound `O=C1CCCC2=C1C(c1[nH]ncc1Cl)N=C(Nc1nc3cc(Br)ccc3o1)N2` (stereo not given), the Potency result in assay [1] and in assay [2] was “inactive” in each case.

Turning to `Cc1ccc(NS(=O)(=O)c2ccc3c(c2)oc(=O)n3C)cc1C`, the Potency result in assay [1] and in assay [2] was “inactive” throughout.

As to `O=S(=O)(NCCNS(=O)(=O)c1c(F)cccc1F)c1ccc2c(c1)OCCO2`, the Potency result in assay [1] and in assay [2] was “inactive” each time.

As for `O=C(OCC#CCSc1nnc(-c2cccc3ccccc23)o1)c1ccc(F)cc1`, the Potency entry in assay [1] and in assay [2] was “inactive” in each case.
